# Experimental data published in PubChem BioAssay (EPA / NIEHS).
# Where “and” joins values, the source holds several entries; their conditions need not be identical. Equal entries are not always repeated. A structure can be active in one record and inactive in another. Calls of active or inactive are those of the source. Rule for the calls: active = hit-call score of the fitted dose curve at least 0.9, where 1 is the maximum; inactive = score below 0.9.
# Experiments:
# [1] = read-out: Monokine induced gamma interferon (MIG), CXCL9 (gene 4283); test: BSK_hDFCGF_MIG: BioMAP Diversity Plus: hDFCGF Assay for Monokine induced gamma interferon (MIG) Biomarker Activity (AID 2283063); conditions: primary human foreskin fibroblasts; actives raise or lower the signal
# In short: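 ELISA read-out of MIG from primary human dermal fibroblasts 24 h post-dosing. Gain or loss of signal fitted bidirectionally, DMSO as baseline.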
# [2] = read-out: Matrix Metallopeptidase 1 (MMP1), MMP1 (gene 4312); test: BSK_hDFCGF_MMP1: BioMAP Diversity Plus: hDFCGF Assay for Matrix Metallopeptidase 1 (MMP1) Biomarker Activity (AID 2283064); conditions: primary human foreskin fibroblasts; actives raise or lower the signal
# In short: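 hDFCGF primary fibroblasts (human foreskin); chemical added; 24 h; MMP1 by ELISA; bidirectional fit vs DMSO.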
# [3] = read-out: Vascular cell adhesion molecule 1 (VCAM1), VCAM1 (gene 7412); test: BSK_hDFCGF_VCAM1: BioMAP Diversity Plus: hDFCGF Assay for Vascular cell adhesion molecule 1 (VCAM1) Biomarker Activity (AID 2283065); conditions: primary human foreskin fibroblasts; actives raise or lower the signal;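 for AC50: VCAM-1 protein level quantified by ELISA after 24 h chemical exposure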
# In short: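 Primary human foreskin fibroblasts (hDFCGF system) were dosed with chemical and VCAM-1 was measured by ELISA 24 h later. Bidirectional curve fitting used DMSO as negative control and activity baseline.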
# [4] = read-out: Plasminogen activator inhibitor-1 (PAI1), SERPINE1 (gene 5054); test: BSK_hDFCGF_PAI1: BioMAP Diversity Plus: hDFCGF Assay for Plasminogen activator inhibitor-1 (PAI1) Biomarker Activity (AID 2283066); conditions: primary human foreskin fibroblasts; actives raise or lower the signal
# In short: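 Human foreskin fibroblasts in the hDFCGF system were dosed with compound for 24 h; PAI-1 was quantified by ELISA. Bidirectional curve fitting used DMSO as negative control and baseline.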
# [5] = read-out: Intercellular Adhesion Molecule 1 (ICAM1), ICAM1 (gene 3383); test: BSK_KF3CT_ICAM1: BioMAP Diversity Plus: KF3CT Assay for Intercellular Adhesion Molecule 1 (ICAM1) Biomarker Activity (AID 2283067); conditions: primary human keratinocytes with fibroblasts; actives raise or lower the signal
# In short: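 Human keratinocyte plus foreskin fibroblast primary co-culture was exposed to chemical for 24 h. ICAM-1 was then quantified by ELISA, and the data were fit bidirectionally against DMSO as the negative control and baseline.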
# [6] = read-out: Interferon-gamma inducible Protein 10 (IP10), CXCL10 (gene 3627); test: BSK_KF3CT_IP10: BioMAP Diversity Plus: KF3CT Assay for Interferon-gamma inducible Protein 10 (IP10) Biomarker Activity (AID 2283068); conditions: primary human keratinocytes with fibroblasts; actives raise or lower the signal
# In short: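 ELISA read-out of IP-10 after 24 h chemical dosing of human skin primary co-culture (keratinocytes, foreskin fibroblasts). Gain or loss of signal relative to DMSO, bidirectional curve fit.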
# [7] = BSK_KF3CT_SRB: Viability Assessment in the BioMAP Diversity Plus: KF3CT Assay (AID 2283069); conditions: primary human keratinocytes with fibroblasts;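 note: total protein by sulforhodamine B staining as a cytotoxicity measure; read 24 h after compound addition; fitted for both signal gain and loss against DMSO baseline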
# In short: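 Keratinocytes co-cultured with foreskin fibroblasts (human primary); chemical added, 24 h; fix 10% TCA, stain 0.1% SRB, A560. Bidirectional fit vs DMSO.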
# [8] = read-out: Interleukin-1 alpha (IL1a), IL1A (gene 3552); test: BSK_KF3CT_IL1a: BioMAP Diversity Plus: KF3CT Assay for Interleukin-1 alpha (IL1a) Biomarker Activity (AID 2283070); conditions: primary human keratinocytes with fibroblasts; actives raise or lower the signal
# In short: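 Chemicals were dosed onto co-cultured human keratinocytes and foreskin fibroblasts, IL-1a was quantified by ELISA at 24 h, and activity was fitted in both directions relative to DMSO controls.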
# [9] = read-out: TIMP metallopeptidase inhibitor 2 (TIMP2), TIMP2 (gene 7077); test: BSK_KF3CT_TIMP2: BioMAP Diversity Plus: KF3CT Assay for TIMP metallopeptidase inhibitor 2 (TIMP2) Biomarker Activity (AID 2283071); conditions: primary human keratinocytes with fibroblasts; actives raise or lower the signal
# In short: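 Human primary keratinocyte/foreskin fibroblast co-culture dosed with chemical and sampled at 24 h. TIMP-2 levels quantified by ELISA; bidirectional fitting against DMSO negative control as baseline.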
# [10] = read-out: Transforming growth factor beta 1 (TGFb1), TGFB1 (gene 7040); test: BSK_KF3CT_TGFb1: BioMAP Diversity Plus: KF3CT Assay for Transforming growth factor beta 1 (TGFb1) Biomarker Activity (AID 2283072); conditions: primary human keratinocytes with fibroblasts; actives raise or lower the signal
# In short: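 Human keratinocyte plus foreskin fibroblast primary co-culture, dosed with chemical for 24 h. TGF-b1 quantified by ELISA. Activity fitted bidirectionally against DMSO negative control as baseline.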
# [11] = read-out: C-C motif chemokine 2 (Homo sapiens) (UniProt P13500); test: BSK_KF3CT_MCP1: BioMAP Diversity Plus: KF3CT Assay for Monocyte Chemoattractant Protein 1 (MCP1/CCL2) Biomarker Activity (AID 2283073); conditions: primary human keratinocytes with fibroblasts; actives raise or lower the signal
# In short: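 Human keratinocyte plus foreskin fibroblast primary co-culture exposed to chemical for 24 h. MCP-1 levels measured by ELISA. Bidirectional curve fitting relative to DMSO negative control as baseline.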
# [12] = read-out: Matrix Metallopeptidase 9 (MMP9), MMP9 (gene 4318); test: BSK_KF3CT_MMP9: BioMAP Diversity Plus: KF3CT Assay for Matrix Metallopeptidase 9 (MMP9) Biomarker Activity (AID 2283074); conditions: primary human keratinocytes with fibroblasts; actives raise or lower the signal;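 for AC50: MMP9 protein level quantified by ELISA in the co-culture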
# In short: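 Human keratinocyte/foreskin fibroblast co-culture; compound added; 24 h; MMP-9 by ELISA; bidirectional fit vs DMSO baseline.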
# [13] = read-out: urokinase plasminogen activator (uPA), PLAU (gene 5328); test: BSK_KF3CT_uPA: BioMAP Diversity Plus: KF3CT Assay for urokinase plasminogen activator (uPA) Biomarker Activity (AID 2283075); conditions: primary human keratinocytes with fibroblasts; actives raise or lower the signal
# In short: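 ELISA readout of uPA, analyzed for signal gain or loss relative to DMSO, from a human primary keratinocyte–foreskin fibroblast co-culture measured 24 h after chemical treatment.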
# CD40, CD40 (gene 958) = test: BSK_LPS_CD40: BioMAP Diversity Plus: LPS Assay for CD40 Biomarker Activity (AID 2283076); conditions: primary human HUVEC with PBMC; actives raise or lower the signal
# In short: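 Primary human umbilical vein endothelial cells co-cultured with peripheral blood mononuclear cells, LPS-stimulated, were dosed with chemical and read 24 h later. CD40 levels were measured by ELISA and fitted bidirectionally against DMSO as negative control and baseline.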
# [14] = read-out: E-selectin (Homo sapiens) (UniProt P16581); test: BSK_LPS_Eselectin: BioMAP Diversity Plus: LPS Assay for Eselectin Biomarker Activity (AID 2283077); conditions: primary human HUVEC with PBMC; actives raise or lower the signal
# In short: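 Human umbilical vein endothelial cells co-cultured with peripheral blood mononuclear cells under LPS stimulation; E-selectin measured by ELISA 24 h after chemical dosing. Activity fitted bidirectionally against DMSO as negative control and baseline.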
# [15] = read-out: Interleukin-8 (IL8), CXCL8 (gene 3576); test: BSK_LPS_IL8: BioMAP Diversity Plus: LPS Assay for Interleukin-8 (IL8) Biomarker Activity (AID 2283078); conditions: primary human HUVEC with PBMC; actives raise or lower the signal
# In short: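 Human umbilical vein endothelial cells co-cultured with PBMC were stimulated with LPS; IL-8 levels were measured by ELISA 24 h after chemical dosing. Activity was fitted bidirectionally against DMSO as negative control and baseline.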
# [16] = BSK_LPS_SRB: Viability Assessment in the BioMAP Diversity Plus: LPS Assay (AID 2283079); conditions: primary human HUVEC with PBMC;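 note: total protein by sulforhodamine B absorbance as a cytotoxicity measure; measured one day after compound addition; fitted in both directions against DMSO so loss or gain of signal counts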
# In short: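 Human umbilical vein endothelial cells co-cultured with PBMC (LPS system) were dosed for 24 h. Total protein was stained with 0.1% sulforhodamine B after 10% TCA fixation, read at 560 nm, and fitted bidirectionally against DMSO baseline.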
# [17] = read-out: Monocyte Chemoattractant Protein-1 (MCP1), CCL2 (gene 6347); test: BSK_LPS_MCP1: BioMAP Diversity Plus: LPS Assay for Monocyte Chemoattractant Protein-1 (MCP1) Biomarker Activity (AID 2283081); conditions: primary human HUVEC with PBMC; actives raise or lower the signal;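 for AC50: secreted MCP-1 protein quantified by ELISA in culture supernatant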
# In short: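 HUVEC plus PBMC co-culture (human primary cells, LPS system) exposed to test chemical for 24 h; MCP-1 measured by ELISA. Bidirectional curve fitting against DMSO baseline; parallel SRB total-protein staining flags overt cytotoxicity.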
# [18] = BSK_LPS_PGE2: BioMAP Diversity Plus: LPS Assay for Prostaglandin E2 (PGE2) Biomarker Activity (AID 2283082); conditions: primary human HUVEC with PBMC; actives raise or lower the signal;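 for AC50: secreted prostaglandin E2 measured by ELISA in LPS-stimulated co-culture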
# In short: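 HUVEC plus PBMC co-culture stimulated with LPS; secreted PGE2 quantified by ELISA 24 h after chemical dosing. Activity fitted bidirectionally against DMSO as negative control and baseline; parallel SRB total-protein staining served as cytotoxicity check.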
# [19] = read-out: Interleukin-1 alpha (IL1a), IL1A (gene 3552); test: BSK_LPS_IL1a: BioMAP Diversity Plus: LPS Assay for Interleukin-1 alpha (IL1a) Biomarker Activity (AID 2283080); conditions: primary human HUVEC with PBMC; actives raise or lower the signal
# In short: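 Human umbilical vein endothelial cells co-cultured with peripheral blood mononuclear cells were LPS-stimulated and exposed to test chemicals for 24 h. IL-1 alpha was quantified by ELISA, with bidirectional curve fitting against DMSO as the negative control and baseline.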
# E-selectin (Homo sapiens), sequence (P16581 whole entry, looked up): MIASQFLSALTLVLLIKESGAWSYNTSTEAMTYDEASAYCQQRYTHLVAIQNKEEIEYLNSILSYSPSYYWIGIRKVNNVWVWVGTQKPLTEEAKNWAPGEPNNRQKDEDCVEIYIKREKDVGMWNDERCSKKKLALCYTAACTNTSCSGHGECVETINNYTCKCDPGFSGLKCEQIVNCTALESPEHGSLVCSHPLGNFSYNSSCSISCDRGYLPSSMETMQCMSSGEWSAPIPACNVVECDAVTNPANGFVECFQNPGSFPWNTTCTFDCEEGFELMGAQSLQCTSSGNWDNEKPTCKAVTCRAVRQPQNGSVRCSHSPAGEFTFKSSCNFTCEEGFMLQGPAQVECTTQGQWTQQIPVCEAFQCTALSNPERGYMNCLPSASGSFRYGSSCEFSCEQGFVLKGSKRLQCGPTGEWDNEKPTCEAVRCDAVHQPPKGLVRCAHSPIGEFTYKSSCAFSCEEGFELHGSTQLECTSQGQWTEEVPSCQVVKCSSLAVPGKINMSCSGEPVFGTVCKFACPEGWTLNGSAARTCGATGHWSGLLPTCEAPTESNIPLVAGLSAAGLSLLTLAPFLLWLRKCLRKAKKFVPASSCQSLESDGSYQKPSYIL
smiles,measurement,setting,value
CCCOc1sc(C(=O)N2CCC(c3cc(CN)ccc3F)CC2)c(C)c1Br,AC50,[1],9.21 µM (active)
same,AC50,[2],10.3 µM (active)
same,AC50,[3],9.91 µM (active)
same,AC50,[4],6.22 µM (active)
same,AC50,[5],10.6 µM (active)
same,AC50,[6],7.07 µM (active)
same,AC50,[7],5.28 µM (active)
same,AC50,[8],10.6 µM (active)
same,AC50,[9],9.6 µM (active)
same,AC50,[10],8.97 µM (active)
same,AC50,[11],9.27 µM (active)
same,AC50,[12],5.74 µM (active)
same,AC50,[13],10.2 µM (active)
same,AC50,"CD40, CD40 (gene 958)",7.91 µM (active)
same,AC50,[14],11.1 µM (active)
same,AC50,[15],13.6 µM (active)
same,AC50,[16],5.93 µM (active)
same,AC50,[17],9.2 µM (active)
same,AC50,[18],12.5 µM (active)
Cc1cc(CCN2CCN(c3nsc4ccccc34)CC2)cc2c1NC(=O)CC2(C)C,AC50,[1],10.9 µM (active)
same,AC50,[2],8.43 µM (active)
same,AC50,[3],5.57 µM (active)
same,AC50,[4],14.6 µM (active)
same,AC50,[5],29.6 µM (active)
same,AC50,[6],33.4 µM (active)
same,AC50,[7],11.7 µM (active)
same,AC50,[8],26.6 µM (active)
same,AC50,[9],20 µM (active)
same,AC50,[10],13.2 µM (active)
same,AC50,[11],28.8 µM (active)
same,AC50,[12],16.5 µM (active)
same,AC50,[13],13.4 µM (active)
same,AC50,"CD40, CD40 (gene 958)",14.3 µM (active)
same,AC50,[14],30 µM (active)
same,AC50,[15],19.5 µM (active)
same,AC50,[16],32.8 µM (active)
same,AC50,[17],26.8 µM (active)
same,AC50,[18],5.37 µM (active)
OCCC(F)(F)C(F)(F)C(F)(F)C(F)(F)C(F)(F)C(F)(F)F,AC50,[1],55.4 µM (active) and 54.7 µM (active)
same,outcome,[1],inactive
same,AC50,[2],55.1 µM (active)
same,outcome,[2],inactive
same,AC50,[3],30 µM (active) and 47.4 µM (active)
same,outcome,[3],inactive
same,AC50,[4],53.5 µM (active) and 55.3 µM (active)
same,outcome,[4],inactive
same,outcome,[6],inactive
same,outcome,[7],inactive
same,outcome,[8],inactive
same,outcome,[9],inactive
same,outcome,[12],inactive
same,outcome,[13],inactive
same,AC50,"CD40, CD40 (gene 958)",40.8 µM (active)
same,outcome,"CD40, CD40 (gene 958)",inactive
same,outcome,[14],inactive
same,outcome,[15],inactive
same,outcome,[17],inactive
same,outcome,[18],inactive
COCC(C)O (stereo not given),outcome,[1],inactive
same,outcome,[2],inactive
same,outcome,[3],inactive
same,outcome,[4],inactive
same,outcome,[5],inactive
same,outcome,[6],inactive
same,outcome,[7],inactive
same,outcome,[8],inactive
same,outcome,[9],inactive
same,outcome,[12],inactive
same,outcome,[13],inactive
same,outcome,"CD40, CD40 (gene 958)",inactive
same,outcome,[14],inactive
same,outcome,[15],inactive
same,outcome,[16],inactive
same,outcome,[19],inactive
same,outcome,[17],inactive
same,outcome,[18],inactive
NCC(F)(F)C(F)(F)C(F)(F)C(F)(F)C(F)(F)C(F)(F)C(F)(F)F,outcome,[1],inactive
same,outcome,[2],inactive
same,outcome,[3],inactive
same,outcome,[4],inactive
same,outcome,[5],inactive
same,outcome,[6],inactive
same,outcome,[7],inactive
same,outcome,[8],inactive
same,outcome,[9],inactive
same,outcome,[11],inactive
same,outcome,[12],inactive
same,outcome,[13],inactive
same,outcome,"CD40, CD40 (gene 958)",inactive
same,outcome,[14],inactive
same,outcome,[15],inactive
same,outcome,[17],inactive
same,outcome,[18],inactive
O=C(O)Cc1cc(I)c(Oc2cc(I)c(O)c(I)c2)c(I)c1,AC50,[1],10.7 µM (active)
same,AC50,[2],8.58 µM (active)
same,AC50,[3],8.85 µM (active)
same,AC50,[4],8.1 µM (active)
same,AC50,[5],16.7 µM (active)
same,AC50,[6],4.59 µM (active)
same,AC50,[7],10.1 µM (active)
same,AC50,[8],18.7 µM (active)
same,AC50,[9],13.4 µM (active)
same,AC50,[10],8.34 µM (active)
same,AC50,[12],8.62 µM (active)
same,AC50,[13],18.8 µM (active)
same,AC50,"CD40, CD40 (gene 958)",14.7 µM (active)
same,outcome,[14],inactive
same,AC50,[15],20.5 µM (active)
same,AC50,[17],23.9 µM (active)
same,AC50,[18],15.1 µM (active)
